High-throughput results: PubChem BioAssay, National Center for Advancing Translational Sciences (NCATS)
HEK293 cAMP ctrl: parental HEK293 cAMP activation (counter-screen); parental HEK293 CNG cAMP sensor, membrane potential fluorescence; actives 2.5% (n = 73,000); AID 938; Potency, µM (titrated, usually from 57.1 µM), for inactives: at the highest dose activation, hits mostly activators; further: % of control where 0% means no effect; nearly all actives have a fitted effect of over 55% in size
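Parental HEK 293 cells stably expressing a modified CNG channel (no TSHR) report cAMP rise as membrane depolarization. Membrane potential dye with 100 uM RO 20-1724 was loaded for 60 min at room temperature, then compound added for 30 min; fluorescence read at 590 nm.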
Tau fil binding: tau filament binding; P10636; recombinant tau filaments, thioflavin S fluorescence, 15 h; filaments grown with octadecylsulfate alongside compound; Potency, µM (highest dose often 57.1 µM), for the others: top-dose activity change, negative = inhibition; actives 2% (n = 71,000);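 further: on the % scale 0 is the no-effect control and ±100 the full control effect; actives lower thioflavin S fluorescence by blocking filaments or displacing dye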
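ThS-based fibril read: tau 1 uM final, inducer ODS 30 uM final, 37 C for 15 h, ex 450/em 510 nm.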
ALOX15 inhib: 15-hLO (ALOX15) enzyme inhibition. P16050. purified 15hLO-1, xylenol orange hydroperoxide absorbance. actives 1.4% (n = 74,000). Potency, µM (doses to about 57.1 µM), for inactives: top-dose activity change, negative = inhibition, most hits filed as inhibitors; further: on the % scale 0 is the no-effect control and ±100 the full control effect; nearly all actives have a fitted effect of over 55% in size
Target sequence (P16050 whole entry, looked up): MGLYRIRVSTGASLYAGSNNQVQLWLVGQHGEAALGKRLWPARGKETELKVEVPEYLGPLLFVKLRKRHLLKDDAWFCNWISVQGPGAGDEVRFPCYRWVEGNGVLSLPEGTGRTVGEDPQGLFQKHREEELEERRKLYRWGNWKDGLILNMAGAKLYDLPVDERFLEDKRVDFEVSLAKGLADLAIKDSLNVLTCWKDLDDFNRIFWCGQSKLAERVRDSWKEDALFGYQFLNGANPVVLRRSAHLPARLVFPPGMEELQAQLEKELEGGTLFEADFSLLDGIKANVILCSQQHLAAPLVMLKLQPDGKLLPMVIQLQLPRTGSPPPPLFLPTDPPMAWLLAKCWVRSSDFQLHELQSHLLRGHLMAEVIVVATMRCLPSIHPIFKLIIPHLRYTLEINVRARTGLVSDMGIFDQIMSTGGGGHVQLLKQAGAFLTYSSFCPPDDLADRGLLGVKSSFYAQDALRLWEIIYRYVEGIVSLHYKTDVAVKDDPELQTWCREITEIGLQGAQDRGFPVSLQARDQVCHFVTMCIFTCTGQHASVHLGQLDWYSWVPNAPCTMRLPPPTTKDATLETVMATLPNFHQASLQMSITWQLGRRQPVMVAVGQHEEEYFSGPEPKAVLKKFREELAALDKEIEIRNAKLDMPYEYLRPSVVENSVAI
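40 nM 15hLO-1 + cpd, 15 min RT; start w/ 50 uM AA (final), 6 min RT; stop/detect w/ 200 uM XO + 300 uM Fe(II) in 50 mM H2SO4, 30 min; A573/A405. Buffer 25 mM Hepes pH 7.5, 0.01% Triton X-100. No-enzyme wells as negative control.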
TSHR agonist: agonists of human thyroid stimulating hormone receptor; P16473; HEK293-CNG-TSHR cells (CNG channel as cAMP sensor), membrane potential dye, cAMP; Potency, µM (titrated, usually from 57.1 µM), without a hit: top-dose activation, most hits filed as activators; actives 0.48% (n = 73,000); AID 926; active means well fitted activation curve with a large enough effect in the main read-out, with a control signal flat, not every such curve was filed as active; inconclusive means small, poorly fitted or top-dose-only effect, or a change in a side signal; inactive means no such curve, though single readings can be large or run the other way; % of control where 0% means no effect;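 further: the control signal comes from parental cells without the receptor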
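HEK 293 cells stably expressing TSHR and a cAMP-gated CNG channel; parental CNG-only cells as counterscreen. Cells preloaded 60 min with membrane potential dye plus 100 uM RO 20-1724, then compound 30 min; fluorescence read at 590 nm.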
Bst PK mod: alters activity of Bacillus stearothermophilus pyruvate kinase; purified pyruvate kinase, luminescence ATP production; ribose 5-phosphate activator present at AC10; Potency, µM; actives 1.2% (n = 51,000); AID 361; in the data active means potency below about 11 µM; inconclusive means mostly about 12 µM to 25 µM;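 the screen sought inhibitors and activators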;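 further: scaled between full activation by ribose 5 phosphate and full inhibition by luteolin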
FLuc inh: firefly luciferase inhibition; Potency, µM (series often up to 57.1 µM), without a hit: at the top dose activity change, negative = inhibition, hits mostly inhibitors; P08659; actives 2.2% (n = 72,000); purified firefly luciferase, luminescence, 8 min; further: on the % scale 0 is the no-effect control and ±100 the full control effect; nearly all actives have a fitted effect of over 40% in size
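Here, luciferase activity is measured as luminescence following an 8 min room-temperature reaction at 10 uM ATP, pH 7.2. Every library sample is titrated.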
An asterisk follows results filed as active; i = inactive; ? = inconclusive; / = not tested or not shown; [ ] = dose if it differs, or a comment. A selection: hits, their analogues and other compounds. The true share with any hit is near 7.8%. Unless noted, the call rests on the fitted dose curve; in most records, active means well fitted curve in the direction sought with a large enough effect; inconclusive means small, poorly fitted or top-dose-only effect, or another doubt; inactive means no such curve, though single readings can be large; an effect the other way counts as inactive or inconclusive. Potency means the concentration at half of the fitted maximal effect.

SMILES	HEK293 cAMP ctrl	Tau fil binding	ALOX15 inhib	TSHR agonist	Bst PK mod	FLuc inh
COc1ccc(NC(=O)c2cc(-c3ccccc3OC)on2)cc1	?	/	-23%	?	/	?
Cc1ccc2oc(=O)n(Cc3ccccc3OC(C)C)c2c1	25µM*	7%	-3%	?	>57	2%
CCOC(=O)N1CCN(S(=O)(=O)c2ccc(C)cc2)C1c1ccc(OC)cc1 (stereo not drawn)	?	1%	-6%	?	/	0%
CCOc1ccc(CCNC(=O)Cn2c(-c3nonc3N)nc3ccccc32)cc1OCC	?	47%	-5%	?	>57	1%
COC(=O)[C@@]1(Cc2ccc(OC)cc2)[C@H]2c3cc(C(=O)N(C)C)n(Cc4ccc(S(C)(=O)=O)cc4)c3C[C@H]2CN1C(=O)c1ccccc1	?	10%	/	?	/	/
Cc1ccc(NC(=O)CSc2nnc(-c3ccc(S(=O)(=O)N4CCOCC4)cc3)n2C)cc1	-4%	55%	4%	-4%	>57	2%
Cc1cc(C)n(-c2nc3ccccc3[nH]c2=O)n1	-1%	5%	14%	5%	>57	1%
CCOC(=O)c1csc(Nc2nc3ccc(F)cc3s2)n1	-2%	131%	28%	-4%	1.2*	1%
Cc1cccc(CNc2ccnc(-c3ccccc3Cl)n2)c1	18%	-14%	-4%	22%	/	1%[2.29 µM]
O=c1c(-c2ccc(Cl)cc2)nc2cnc(N3CCOCC3)nc2n1CCc1ccccc1	?	0%	0%	?	/	1%[11.4 µM]
N#Cc1c(SCC(N)=O)nc(-c2ccccc2)c2c1CCCC2	20µM*	13%	-3%	?	>57	3%
CN(Cc1ccco1)c1nc(-c2ccccc2Cl)nc2ccccc12	23%	-2%	3%	18%	/	-2%[2.29 µM]
CCOC(=O)c1sc2nc(-c3ccco3)c3c(c2c1N)CC(C)(C)OC3	2%	13µM*	16µM*	-1%[11.4 µM]	>57	-18%
CC(=O)OC1CCC2(C)C(=CC=C3C2CCC2(C)C3CCC2C(C)/C=C/C(C)C(C)C)C1(C)C (stereo not drawn)	/	/	2%	/	/	/
O=C(O)C[C@@H]1CCCc2ccccc2[C@H]1O	?	2%	4%	?	/	4%
CCCCOC(=O)c1ccc(NC(=O)c2cnccn2)cc1	8%	25µM*	-1%	-1%	>57	-5%
CCCC/C=C/C(NC(=O)c1ccc(C(=O)OC)cc1)c1ccccc1 (stereo not drawn)	25µM*	16%	/	?	/	/
CCCCCCc1c(O)c2ccccc2[nH]c1=O	11%	-17%	1%	6%	>57	-3%
CC1(C)CC[C@]2(C(=O)O)C(O)C[C@@]3(C)C(=CCC4[C@@]5(C)CCC(O)C(C)(C)C5CC[C@@]43C)C2C1 (stereo partly drawn)	/	/	-4%	/	/	/
COCCn1c(=O)c(-c2cccc(C#N)c2)nc2cnc(Nc3ccccc3)nc21	0.25µM*	210%	-18%	?	/	1%[11.4 µM]
CC(=O)[C@@]1(O)Cc2c(O)c3c(c(O)c2[C@H](O[C@H]2C[C@H](N)[C@H](O)[C@H](C)O2)C1)C(=O)c1ccccc1C3=O	?	1.6µM*	?	?	/	-23%
Cn1cccc1C(=O)N1CCC[C@@]2(CCN(c3ccccn3)C2)C1	14%	12%	0%	12%	/	1%[11.4 µM]
C=CCSc1nc2c(N)ncnc2n1[C@@H]1O[C@H](CO)[C@@H](O)[C@@H]1O	9%[11.4 µM]	4%[11.4 µM]	5%[11.4 µM]	2%[11.4 µM]	/	4%[11.4 µM]
CCn1nnc(-c2ccccc2NC(=O)C(F)(F)F)n1	14%	2%	-7%	6%	>57	-1%
Cc1nn(-c2cc(N3CCCCC3)ccc2N)c(=O)c2ccccc12	19%	?	-16%	7%	>57	-1%
SMILES	HEK293 cAMP ctrl	Tau fil binding	ALOX15 inhib	TSHR agonist	Bst PK mod	FLuc inh
CC(C)=NO[C@@H](C)CN1CCCc2nc(C)c(C)cc21	4%[11.4 µM]	/	?	-4%[11.4 µM]	/	0%[11.4 µM]
Cn1cnnc1SCC(=O)Nc1sc2c(c1C(N)=O)CCC2	-4%	-12%	?	2%[11.4 µM]	>57	-2%
O=c1c(-c2cc(O)c(O)c(O)c2)coc2cc(O)c(O)c(O)c12	/	/	10µM*	/	/	/
O=C(CN1CCOCC1)Nc1ccccc1-c1ccccc1	14%	-6%	9%	4%	>57	1%
CCOc1ccc(NC(=O)c2ccc(N)cc2)cc1	-2%	-2%	7%	-1%	/	13µM*
CN(C)c1ncc2nc(-c3ccccc3)c(=O)n(CCc3ccccc3)c2n1	15%[2.29 µM]	-4%	?	4%	/	0%[11.4 µM]
O=C(c1cccc(F)c1)N1CCC2(CC1)CCN(c1ccncc1)CC2	4µM*	27%	3%	?	/	0%[11.4 µM]
CN(C)c1ccc(C2N([C@H](C#N)c3ccc(N(C)C)cc3)CCCN2[C@@H](C#N)c2ccc(N(C)C)cc2)cc1 (stereo partly drawn)	4%[11.4 µM]	6%[11.4 µM]	-2%[11.4 µM]	1%[11.4 µM]	/	-1%[11.4 µM]
CCN(C(=O)c1cc2cc3ccc(C)cc3nc2o1)c1ccc(OC)cc1	40µM*	20%	-13%	?	/	-1%
CCOc1ccc(C2c3c(oc4ccccc4c3=O)C(=O)N2c2ccc(C)cn2)cc1OC (stereo not drawn)	2%	4µM*	-1%	-10%	/	0%
c1ccc(-c2noc(-c3cccc4ccccc34)n2)nc1	14%	26%	-2%	28%	9.6*	7.9µM*
Cc1nc2ccccc2c(=O)n1NC(=O)COc1ccccc1	0%	-16%	1%	12%	/	1%
CCCCCCNC(=O)C(C#N)c1nc2ccccc2nc1N1CCOCC1 (stereo not drawn)	?	4µM*	-1%	?	>57	1%
CCCOc1ccc(C2C(C(=O)OC)=CN(CCOC)C=C2C(=O)OC)cc1	25µM*	19%	1%	?	/	-1%
Clc1ccc(CSc2nnc(-c3ccncc3)o2)c(Cl)c1	20µM*	43%	-1%	?	>57	-1%
Cc1cc(C(=O)CNCc2ccco2)c(C)n1-c1ccc(F)cc1	?	6%	?	?	/	25µM*
Cc1cc(C)nc(NCCCc2ccccc2)n1	28%	6%	16%	5%	>57	2%
N#Cc1ccccc1OCC(=O)Nc1c(C(=O)C2CC2)oc2ccccc12	?	112%	-2%	?	>57	2%
O=c1oc2c(CN3CCCCC3)c(O)ccc2cc1-c1nc2ccccc2[nH]1	-4%	i	-6%	/	/	-22%
CN(C)c1ccc(/C=c2\sc3n(c2=O)CCCN=3)cc1	-7%	148%	-8%	-11%	2.7*	2.5µM*
COC(=O)CSc1nc(N)c2c3c(sc2n1)CCCC3	/	/	/	/	?	13µM*
CCc1ccc(C2CC(=O)N3CN(c4ccccc4)CSC3=C2C#N)cc1 (stereo not drawn)	-2%	?	2.5µM*	3%	/	-7%
CCc1cc(C(=O)COc2ccccc2F)c(O)cc1O	23%	-18%	13µM*	6%	/	0%
